Rows were chosen to be rich in hits. Some 12% of all compounds tested hit in one or more screens of this group.
L major viab: Leishmania major promastigote growth inhibition; Leishmania major promastigotes, resazurin fluorescence viability; inhibition, % at 10 µM; actives 9% (n = 200,000); AID 1063; in the data active means inhibition above about 50%;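 further: promastigotes grown with compound for 44 hours at 28 °C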
WT yeast gro inh: growth inhibition of WT yeast, mitochondrial fusion screen; mitochondrial fusion phenotypic screen, WT strain; inhibition, % at 10 µM; actives 2.1% (n = 190,000); in the data active means inhibition above about 58%; tested in S. cerevisiae
Calpain2 inh: blocks pig calpain II enzyme activity. actives 0.37% (n = 220,000). purified calpain II, fluorogenic peptide substrate, 30 min. inhibition, % at 16 µM;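 active means inhibition above about 50%, limit read from the data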
KCC2 mod: modulators of human KCC2 chloride dependent transport; actives 2.2% (n = 190,000); AID 1456; B-score of Tl+ flux slope (higher = more flux/activation; lower = inhibition) at 10 µM; KCC2 cells, thallium flux FluoZin-2 fluorescence;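 active means thallium flux slope and its plate-corrected score both differing from the plate sample mean at a set confidence after two filtering rounds, in either direction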;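 further: slope of fluorescence scaled to starting intensity during 10 to 20 s after thallium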
ROMK primary: modulators of human ROMK potassium channel. P48048. Tet-inducible ROMK, thallium flux fluorescence; actives lie on both sides. B-score at 10 µM. actives 2% (n = 130,000). AID 1918;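 active means signal ratio slope over the read window, or its plate-corrected B-score, at least 3 SD from the plate mean, either direction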;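 further: B-score of the F/F0 ratio slope over 7 to 12 s after thallium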
* hit, by the source's call; x = not tested or not shown.

SMILES	L major viab	WT yeast gro inh	Calpain2 inh	KCC2 mod	ROMK primary
CCc1ccc2c(c1)C(c1ccc([N+](=O)[O-])cc1)=NNC(c1ccc(F)cc1)=N2	4.7	7.3	-26.5	x	x
CCN1C(=O)c2cccc3c(S(=O)(=O)Nc4ccccc4)ccc1c23	11.2	x	-7.7	-0.623	x
O=C(/C=C/c1ccco1)NC(=S)NNC(=O)c1ccco1	93.6*	1.7	18.4	0.509	x
CC(C)(C)N1CC(OC(N)=O)C1	x	x	11.7	1.34	x
CN1CCN(c2nc(-c3ccccc3)ncc2S(=O)(=O)c2ccccc2)CC1	20.5	-8.2	31.2	0.347	-0.307
COc1ccc(/C=N/NC(=O)c2ccncc2)cc1CN1CCN(c2ccc(F)cc2)CC1	-3.6	-6.4	-8.9	-0.557	-0.0308
COc1cccc(CNc2ccc([N+](=O)[O-])c(NCC(=O)O)n2)c1	-9.2	3.2	88.8*	-0.468	0.245
CC(=O)c1c(C)[nH]c(C(=O)OCC(=O)N2c3ccccc3NC(=O)C2(C)C)c1C	55.6*	-7.2	8.8	0.423	0.4
CCC(=O)N1CCc2cc(S(=O)(=O)NC(Cc3ccccc3)C(=O)NC3CCCC3)ccc21 (stereo not drawn)	11.2	-5.5	6.3	-0.172	x
CCOC(=O)c1nc(-c2ccccc2)sc1C(C)=O	x	x	-14.4	-0.39	x
CCN(CC)S(=O)(=O)c1cccc(NC(=O)/C=C/c2cccc([N+](=O)[O-])c2)c1	99.3*	7.5	23.2	1.13	x
CCOc1ccc(Cl)cc1CNCCNCCO	19.1	-12.7	-14.4	-2.19	x
COc1ccc2nc3sc(C(=O)NCCCN4CCc5ccccc5C4)cc3cc2c1	99.7*	17.0	-29.7	0.634	-0.213
C=CCc1cc(C)ccc1OCCn1ccnc1	3.7	8.3	-4.5	-1.01	-0.37
Cc1oc2ccc(NS(=O)(=O)c3ccccc3)cc2c1C(=O)Nc1ccccc1	-1.2	1.1	3.4	-1.07	-1.03
CC(N=C1CC(C)(C)CC(=O)/C1=C(/O)CCCN1C(=O)c2ccccc2C1=O)C(=O)O (stereo not drawn)	-3.6	4.4	-2.1	-0.656	1.18
CCCCOc1ccc(C2C(C(=O)c3ccc(C)o3)=C(O)C(=O)N2CC2CCCO2)cc1 (stereo not drawn)	53.4*	1.4	-44.9	0.0509	x
O=C(NC1CCCCC1)C(c1ccccc1)N(Cc1ccc2c(c1)OCO2)C(=O)c1cnsn1 (stereo not drawn)	35.1	17.4	23.4	0.128	-2.35*
C=CCN(CC=C)S(=O)(=O)c1ccc(NC(=S)NC(=O)c2ccc(-c3ccccc3)cc2)cc1	22.0	-7.8	24.8	0.285	x
CCOCCCNCc1cc(Br)ccc1OCc1ccccc1	83.4*	0.9	0.7	0.228	-1.95
Cc1ccc(NC(=O)CN2C(=O)CNC2=O)cc1	x	x	-3.2	0.514	x
Cc1nn(Cc2ccccc2)c(Cl)c1/C=C/C(=O)OC(C)C(=O)N1CCCC1 (stereo not drawn)	17.9	-6.9	-11.7	0.241	-1.27
Cc1c(-c2cccc(NC(=O)c3cccs3)c2)nc2ncccn12	75.2*	-23.1	-480.7	-1.69	x
Cn1cc(CN2CCC(O)CC2)c(-c2ccc(Oc3ccccc3)cc2)n1	81.0*	8.5	13.1	-1.78	0.0924
Cc1cccc2sc(N(CCCN(C)C)C(=O)c3cc4ccccc4oc3=O)nc12	9.8	1.5	-7.9	-0.385	x
SMILES	L major viab	WT yeast gro inh	Calpain2 inh	KCC2 mod	ROMK primary
COCCCN(CC(=O)Nc1ccc(N2CCOCC2)cc1)S(=O)(=O)c1ccc(Cl)cc1	3.3	-12.6	7.9	0.89	1.72
Cc1sc2nc(C(C)C)nc(SCC(=O)N3c4ccccc4CC3C)c2c1C (stereo not drawn)	94.0*	26.5	44.6	64.5*	0.328
COC(=O)c1c(C)[nH]c(C(=O)NCc2ccco2)c1C	-1.1	1.7	-4.9	0.637	-0.0854
COc1ccc(CCNC(=O)COC(=O)C23CC4CC(CC(Br)(C4)C2)C3)cc1	56.2*	-1.4	20.7	-0.861	x
O=C(Nc1nc(-c2cccs2)cs1)c1ccc(S(=O)(=O)N2CCCC2)cc1	76.9*	6.8	-156.5	-1.67	x
Brc1ccc2c(c1)OCCOCCOc1cc(Br)ccc1OCCOCCOCCO2	100.5*	79.9*	14.1	x	x
C=CCn1c(-c2cccc(Cl)c2)n[nH]c1=S	-7.3	-1.3	-17.8	0.0351	x
CCCCN(C(=O)c1ccc(Cl)cc1)C1CC2CCC(C1)N2C (stereo not drawn)	-0.7	10.3	-9.2	0.415	x
O=C1CC(c2ccccc2)CC2=C1CN(C1CCCCC1)CN2 (stereo not drawn)	81.5*	-4.1	-6.9	0.795	x
COc1cccc2[nH]c3c(N4CCCCC4)ncnc3c12	96.4*	6.4	-404.8	x	0.784
CCCN1CCN(c2nc(-c3cccs3)nc3ccccc23)CC1	30.2	2.8	3.8	-0.16	-0.573
COc1ccc(NC(=S)Nc2ccccc2SC)c(OC)c1	6.7	2.5	10.1	-0.672	0.788
CCN(Cc1cc2ccc(C)cc2[nH]c1=O)C(=O)c1ccncc1	-6.1	60.2*	12.1	0.341	1.9
Cc1ccc(Nc2nnc(SCC3CCCCO3)s2)cc1 (stereo not drawn)	-1.5	30.1	38.4	0.0903	0.165
CCOC(=O)C1CCCN(c2c(NCCc3ccc(Cl)cc3)c(=O)c2=O)C1 (stereo not drawn)	x	x	-22.0	-1.14	x
CCCC(=O)Nc1ccc2nc(SCC(=O)Nc3ccc(N4CCOCC4)c(Cl)c3)sc2c1	98.9*	13.5	-23.5	-0.777	-0.0317
Clc1ccc(-n2ncc3c(NCCCn4ccnc4)ncnc32)cc1	100.4*	17.9	-20.5	x	-0.866
O=C1CC(=O)N(CCNc2ncc(C(F)(F)F)cc2Cl)C(=O)N1	-4.1	15.2	-68.5	x	x
Cc1ccc(S(=O)(=O)N(CC(=O)N2CCC(C)CC2)c2cccc(C)c2)cc1	31.7	54.0	18.5	-1.41	-1.41
Cc1ccc2cc(CCNC(=O)c3cc4ccccc4o3)c(=O)[nH]c2c1C	-8.4	10.3	54.1*	0.28	-0.192
CCCCCCn1c(COc2ccccc2F)nnc1SCC(=O)N1c2ccccc2NC(=O)C1(C)C	55.1*	-11.7	18.8	-0.823	x
Fc1ccc(NC(=S)NC2CC3CCCC(C2)N3Cc2cccs2)cc1 (stereo not drawn)	93.9*	1.0	9.2	x	-2.71
Cc1cccc2sc(NC(=O)C3CCCN(S(=O)(=O)c4cccc5nonc45)C3)nc12 (stereo not drawn)	-0.1	13.6	-30.2	x	x
COc1cccc(Oc2cncnc2-c2ccc(OC)cc2O)c1	93.2*	24.1	14.8	-0.689	x
Cc1c(Cl)cccc1NC(=O)CCN1CCCCC1	9.7	8.7	9.3	0.013	-0.534
COCCNCCCCOc1c(Cl)cc(C)cc1Br	97.7*	13.1	-5.6	-0.526	x
Cc1cccc(N2CCC(N=CN(C)C)=N2)c1	-3.1	17.9	-1.8	0.741	0.341
COc1cc(O)c(C(C)=O)c(CC(=O)O)c1	x	x	-27.8	0.00376	x

Source: PubChem
